Data published in PubChem BioAssay (EPA / NIEHS).
Results filed as inconclusive are left out. Active and inactive are the calls of the source. The calls were made as follows, unless noted: active = hit-call score of the fitted dose curve at least 0.9, where 1 is the maximum; inconclusive = response in the unintended direction; inactive = score below 0.9.

How the values were obtained:
[1] = target: Retinoic acid receptor alpha (Homo sapiens) (UniProt P10276); experiment: ATG_DR5_RAR_CIS: Attagene CIS-FACTORIAL HepG2 Assay for human Retinoic Acid Receptor Alpha (RARE), DR5 submotif (AID 2282934; active = hit-call score of the fitted dose curve at least 0.9, where 1 is the maximum; inactive = score below 0.9;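 as to AC50: reporter responds to endogenous RAR alpha beta and gamma in HepG2 not RARA alone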); conditions: HepG2 Attagene cis-factorial RARE DR5 reporter, mRNA; actives raise or lower the signal
Method in brief: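 HepG2, transient cis-reporter transfection, 24 h exposure. mRNA readout: RT-PCR, FAM label, HpaI cut, capillary electrophoresis. DMSO baseline, gain/loss fitting.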

[2] = ATG_M_19_CIS: Attagene CIS-FACTORIAL HepG2 Assay for M19 Transcription Factor (Internal Marker) (AID 2282939; active = hit-call score of the fitted dose curve at least 0.9, where 1 is the maximum; inactive = score below 0.9); conditions: HepG2 Attagene CIS-FACTORIAL M19 internal marker reporter; actives raise or lower the signal
Method in brief: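 HepG2 cells transiently transfected with cis-regulated multiplexed reporter units, dosed 24 h. Reporter mRNA quantified by RT-PCR and capillary electrophoresis; internal background marker fitted bidirectionally versus DMSO.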

[3] = target: Hepatocyte nuclear factor 3-beta (Homo sapiens) (UniProt Q9Y261); experiment: ATG_FoxA2_CIS: Attagene CIS-FACTORIAL HepG2 Assay for human Forkhead box A2 (FOXA2) (AID 2282942; active = hit-call score of the fitted dose curve at least 0.9, where 1 is the maximum; inactive = score below 0.9); conditions: HepG2 cis-reporter transcription factor activity, 24 h; actives raise or lower the signal
Method in brief: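 Cells: HepG2, transient multiplex reporter transfection. Exposure 24 h. Detection: reporter-specific RT-PCR, fluorescent labelling, restriction digest, capillary electrophoresis. Analysis: bidirectional curve fit, DMSO as negative control.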

[4] = ATG_PBREM_CIS: Attagene CIS-FACTORIAL HepG2 Assay for human Phenobarbital-responsive Enhancer Module (PBREM) (AID 2282955; active = hit-call score of the fitted dose curve at least 0.9, where 1 is the maximum; inactive = score below 0.9); conditions: HepG2 PBREM cis-reporter, Attagene multiplexed transcription; actives raise or lower the signal
Method in brief: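 HepG2, transient MRTU transfection, 24 h dosing; RNA → oligo(dT) RT → PCR → 6-FAM extension → HpaI → CE. Bidirectional fit vs DMSO.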

[5] = ATG_PXRE_CIS: Attagene CIS-FACTORIAL HepG2 Assay for human Pregnane X Receptor Element (PXRE) (AID 2282957; active = hit-call score of the fitted dose curve at least 0.9, where 1 is the maximum; inactive = score below 0.9); conditions: HepG2 Attagene CIS-FACTORIAL PXRE reporter, mRNA; actives raise or lower the signal
Method in brief: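 Cis-element reporter mRNA in human hepatoma HepG2 cells is measured 24 h post-dosing by RT-PCR, primer-extension labeling and capillary electrophoresis; gain or loss of signal is fitted relative to DMSO.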

[6] = ATG_RORE_CIS: Attagene CIS-FACTORIAL HepG2 Assay for human RAR-related Orphan Receptor Element (RORE) (AID 2282959; active = hit-call score of the fitted dose curve at least 0.9, where 1 is the maximum; inactive = score below 0.9); conditions: HepG2 Attagene cis-factorial RORE reporter, mRNA; actives raise or lower the signal
Method in brief: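 Multiplexed reporter assay measuring mRNA induction from a cis promoter element in transiently transfected HepG2 cells after 24 h treatment. Detection via RT-PCR and capillary electrophoresis fluorescence; DMSO serves as baseline.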

[7] = ATG_Sox_CIS: Attagene CIS-FACTORIAL HepG2 Assay for human SRY-box transcription factor (SOX) (AID 2282960; active = hit-call score of the fitted dose curve at least 0.9, where 1 is the maximum; inactive = score below 0.9); conditions: HepG2 Attagene cis-factorial SOX reporter, mRNA; actives raise or lower the signal
Method in brief: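 Cells were transfected with reporter constructs under cis-regulatory promoters, then exposed to chemicals for 24 h. Reporter transcripts were quantified by fluorescence after RT-PCR and capillary electrophoresis; activity was fitted in both directions against DMSO.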

[8] = target: Hepatocyte nuclear factor 4-alpha (Homo sapiens) (UniProt P41235); experiment: ATG_HNF4a_TRANS: Attagene TRANS-FACTORIAL HepG2 Assay for human Hepatocyte Nuclear Factor 4 alpha (HNF4a) (AID 2282982); conditions: HepG2 HNF4a transactivation reporter, mRNA readout
Method in brief: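 Readout is fluorescent reporter-transcript fragments resolved by capillary electrophoresis after RT-PCR from HepG2 cells dosed for 24 h. Cells carried transfected GAL4-UAS reporter constructs measuring exogenous NR-GAL4 chimera activity; DMSO served as baseline.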

[9] = ATG_M_32_TRANS: Attagene TRANS-FACTORIAL HepG2 Assay for M32 Transcription Factor (Internal Marker) (AID 2282984); conditions: HepG2 Attagene TRANS M32 internal marker reporter
Method in brief: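 Measures reporter mRNA induction in human HepG2 liver cells after 24 h chemical treatment. Transcripts from transiently transfected GAL4-UAS reporter units are amplified, fluorescently labelled and sized by capillary electrophoresis; gain of signal relative to DMSO.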

[10] = target: human Peroxisome Proliferator-activated Receptor alpha (PPARa), PPARA (gene 5465) (UniProt Q07869); experiment: ATG_PPARa_TRANS: Attagene TRANS-FACTORIAL HepG2 Assay for human Peroxisome Proliferator-activated Receptor alpha (PPARa) (AID 2283001);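 as to AC50: potency for gain of reporter signal over DMSO so agonist or activator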
Method in brief: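 Read-out is fluorescence of reporter cDNA fragments resolved by capillary electrophoresis after RT-PCR. Human HepG2 liver cells carried transfected PPARa-Gal4 chimera and GAL4-UAS reporter units, treated 24 h; activity scored as increase over DMSO.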

[11] = target: Retinoic acid receptor RXR-alpha (Homo sapiens) (UniProt P19793); experiment: ATG_RXRa_TRANS: Attagene TRANS-FACTORIAL HepG2 Assay for human Retinoid X Receptor alpha (RXRa) (AID 2283012)
Method in brief: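 HepG2 cells transiently transfected with GAL4-UAS reporter units and chimeric RXRa-Gal4 protein, treated 24 h. Reporter mRNA measured by RT-PCR, fluorescent labelling, HpaI digestion and capillary electrophoresis. Induction fitted against DMSO.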

[12] = TOX21_p53_BLA_p2_viability: Viability Assessment in the Tox21 HCT-116 p53 Agonism Beta-lactamase Assay, Phase 2 (AID 2283591);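 also: compound exposure lasted 16 h at 37 °C; actives lower the ATP signal meaning cytotoxicity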
Method in brief: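 Cytotoxicity readout: CellTiter-Glo ATP luminescence, 30 min at room temperature, after the beta-lactamase read. Cells were HCT116 exposed 16 h at 37C to compounds pin-transferred at 217-fold dilution from DMSO stocks.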

[13] = target: Cellular tumor antigen p53 (Homo sapiens) (UniProt P04637); experiment: TOX21_p53_BLA_p2_ratio: Tox21 HCT-116 p53 Agonism Beta-lactamase Assay, Ratio, Phase 2 (AID 2283592)
Method in brief: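 In this cell-based reporter format, HCT116 cells were dosed with chemicals delivered from DMSO by 217-fold dilution and incubated 16 h at 37C. Emission at 460 and 530 nm after 2 h CCF4-AM loading provided the ratio, fitted upward versus DMSO.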

[14] = TOX21_p53_BLA_p3_viability: Viability Assessment in the Tox21 HCT-116 p53 Agonism Beta-lactamase Assay, Phase 3 (AID 2283593);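 also: cells exposed to compound for 16 h before reading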
Method in brief: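 Cellular ATP was quantified by CellTiter-Glo luminescence, read after 30 min at room temperature. Beforehand, HCT116 cells (4000/well) received compound 5 h post-seeding, 217-fold diluted from DMSO, then incubated 16 h at 37C.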

[15] = target: Cellular tumor antigen p53 (Homo sapiens) (UniProt P04637); experiment: TOX21_p53_BLA_p3_ratio: Tox21 HCT-116 p53 Agonism Beta-lactamase Assay, Ratio, Phase 3 (AID 2283596)
Method in brief: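 HCT116 p53-bla cells (4000/well) given compound in DMSO (217-fold dilution) after 5 h, incubated 16 h at 37C. CCF4-AM substrate 2 h at room temperature; 460/530 nm emission ratio, gain fitted against DMSO.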

[16] = target: Cellular tumor antigen p53 (Homo sapiens) (UniProt P04637); experiment: TOX21_p53_BLA_p5_ratio: Tox21 HCT-116 p53 Agonism Beta-lactamase Assay, Ratio, Phase 5 (AID 2283599)
Method in brief: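 Beta-lactamase reporter ratio (blue 460 nm over green 530 nm, 405 nm excitation) after 2 h CCF4-AM loading, in HCT-116 cells exposed 16 h at 37 C to compounds pinned at 217-fold dilution. Increases relative to DMSO baseline scored.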

[17] = TOX21_p53_BLA_p5_viability: Viability Assessment in the Tox21 HCT-116 p53 Agonism Beta-lactamase Assay, Phase 5 (AID 2283600)
Method in brief: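 Compounds, pinned from DMSO at 217-fold dilution, were left on the cells for 16 h. The viability endpoint was ATP content measured by CellTiter-Glo luminescence, where falling signal reflects cytotoxicity.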

[18] = target: Cellular tumor antigen p53 (Homo sapiens) (UniProt P04637); experiment: TOX21_p53_BLA_p4_ratio: Tox21 HCT-116 p53 Agonism Beta-lactamase Assay, Ratio, Phase 4 (AID 2283601)
Method in brief: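 Signal is the blue/green (460nm/530nm) ratio of cleaved versus uncleaved CCF4-AM substrate, read after 2 h substrate loading. Cells were HCT116 carrying the p53-responsive beta-lactamase reporter, dosed 16 h at 37C, 5% CO2; CellTiter-Glo measured in parallel.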

[19] = ATG_M_32_CIS: Attagene CIS-FACTORIAL HepG2 Assay for M32 Transcription Factor (Internal Marker) (AID 2282949; active = hit-call score of the fitted dose curve at least 0.9, where 1 is the maximum; inactive = score below 0.9;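 also: background control marker of the multiplexed CIS panel rather than a real target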); conditions: HepG2 Attagene cis-factorial M32 reporter, mRNA; actives raise or lower the signal
Method in brief: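 HepG2 cells transiently transfected with multiplexed cis-regulated reporter units, dosed 24 h. Reporter mRNA quantified by RT-PCR, 6-FAM labelling, HpaI digestion and capillary electrophoresis; bidirectional fit vs DMSO.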

[20] = target: human Retinoid X Receptor beta (RXRb), RXRB (gene 6257) (UniProt P28702); experiment: ATG_RXRb_TRANS: Attagene TRANS-FACTORIAL HepG2 Assay for human Retinoid X Receptor beta (RXRb) (AID 2283013)
Method in brief: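 HepG2 cells were transiently transfected with multiplexed GAL4-UAS reporters and a chimeric RXRb-Gal4 construct, then exposed for 24 h. Reporter mRNA was quantified by RT-PCR, FAM labeling, HpaI digestion and capillary electrophoresis; gain of signal was scored against DMSO.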

Measured: AC50

Hepatocyte nuclear factor 3-beta (Homo sapiens), sequence (Q9Y261 whole entry, looked up): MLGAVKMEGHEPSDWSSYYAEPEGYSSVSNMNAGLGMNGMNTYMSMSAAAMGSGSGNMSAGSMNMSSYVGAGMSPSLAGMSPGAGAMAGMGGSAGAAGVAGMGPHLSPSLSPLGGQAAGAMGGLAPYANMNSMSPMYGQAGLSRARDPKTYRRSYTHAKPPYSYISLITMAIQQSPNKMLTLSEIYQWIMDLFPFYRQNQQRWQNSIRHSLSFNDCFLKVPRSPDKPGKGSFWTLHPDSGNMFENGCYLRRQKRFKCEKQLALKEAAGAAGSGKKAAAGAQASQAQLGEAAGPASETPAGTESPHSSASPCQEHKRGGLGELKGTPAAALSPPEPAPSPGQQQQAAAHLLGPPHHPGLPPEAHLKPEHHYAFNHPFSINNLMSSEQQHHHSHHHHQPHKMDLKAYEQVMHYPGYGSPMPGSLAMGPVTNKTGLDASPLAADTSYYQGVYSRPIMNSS
Retinoic acid receptor alpha (Homo sapiens), sequence (P10276 whole entry, looked up): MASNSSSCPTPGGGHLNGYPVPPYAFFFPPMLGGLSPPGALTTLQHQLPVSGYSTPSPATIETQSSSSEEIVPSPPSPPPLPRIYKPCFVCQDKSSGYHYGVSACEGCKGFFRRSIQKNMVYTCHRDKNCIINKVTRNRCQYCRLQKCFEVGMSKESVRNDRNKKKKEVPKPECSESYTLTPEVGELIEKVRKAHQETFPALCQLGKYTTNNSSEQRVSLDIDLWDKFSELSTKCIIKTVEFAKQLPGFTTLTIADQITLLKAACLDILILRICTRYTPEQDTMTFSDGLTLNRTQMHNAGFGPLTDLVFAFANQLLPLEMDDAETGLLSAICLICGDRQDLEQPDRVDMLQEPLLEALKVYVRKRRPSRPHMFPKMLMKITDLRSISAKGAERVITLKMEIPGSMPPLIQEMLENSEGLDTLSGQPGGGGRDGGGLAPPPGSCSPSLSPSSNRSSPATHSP
Hepatocyte nuclear factor 4-alpha (Homo sapiens), sequence (P41235 whole entry, looked up, the tested form may be a part): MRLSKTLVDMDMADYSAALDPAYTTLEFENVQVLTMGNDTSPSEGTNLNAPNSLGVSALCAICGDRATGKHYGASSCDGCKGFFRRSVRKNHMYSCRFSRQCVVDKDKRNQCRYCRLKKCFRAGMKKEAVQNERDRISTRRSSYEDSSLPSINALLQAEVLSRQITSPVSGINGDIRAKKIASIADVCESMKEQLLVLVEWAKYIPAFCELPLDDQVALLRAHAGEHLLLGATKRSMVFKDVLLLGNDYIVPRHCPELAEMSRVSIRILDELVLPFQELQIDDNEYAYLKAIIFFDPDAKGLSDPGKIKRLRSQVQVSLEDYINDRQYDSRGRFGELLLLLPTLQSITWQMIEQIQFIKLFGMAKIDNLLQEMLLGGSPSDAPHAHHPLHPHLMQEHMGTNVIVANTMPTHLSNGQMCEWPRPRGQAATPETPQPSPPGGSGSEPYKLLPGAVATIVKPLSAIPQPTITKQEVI
Retinoic acid receptor RXR-alpha (Homo sapiens), sequence (P19793 whole entry, looked up, the tested form may be a part): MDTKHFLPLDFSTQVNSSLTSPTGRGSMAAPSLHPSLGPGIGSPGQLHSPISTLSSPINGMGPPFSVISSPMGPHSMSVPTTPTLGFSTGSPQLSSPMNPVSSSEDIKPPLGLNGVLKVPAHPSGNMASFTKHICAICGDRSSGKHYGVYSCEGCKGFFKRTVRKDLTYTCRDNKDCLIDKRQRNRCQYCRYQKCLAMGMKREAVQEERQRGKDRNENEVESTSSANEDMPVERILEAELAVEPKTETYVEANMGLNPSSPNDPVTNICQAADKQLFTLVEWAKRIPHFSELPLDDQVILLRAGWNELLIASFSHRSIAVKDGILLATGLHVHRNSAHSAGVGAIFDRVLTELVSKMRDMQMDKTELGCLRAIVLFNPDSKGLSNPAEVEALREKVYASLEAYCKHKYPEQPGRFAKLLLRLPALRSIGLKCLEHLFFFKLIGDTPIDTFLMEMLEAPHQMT
human Peroxisome Proliferator-activated Receptor alpha (PPARa), PPARA (gene 5465), sequence (Q07869 whole entry, looked up, the tested form may be a part): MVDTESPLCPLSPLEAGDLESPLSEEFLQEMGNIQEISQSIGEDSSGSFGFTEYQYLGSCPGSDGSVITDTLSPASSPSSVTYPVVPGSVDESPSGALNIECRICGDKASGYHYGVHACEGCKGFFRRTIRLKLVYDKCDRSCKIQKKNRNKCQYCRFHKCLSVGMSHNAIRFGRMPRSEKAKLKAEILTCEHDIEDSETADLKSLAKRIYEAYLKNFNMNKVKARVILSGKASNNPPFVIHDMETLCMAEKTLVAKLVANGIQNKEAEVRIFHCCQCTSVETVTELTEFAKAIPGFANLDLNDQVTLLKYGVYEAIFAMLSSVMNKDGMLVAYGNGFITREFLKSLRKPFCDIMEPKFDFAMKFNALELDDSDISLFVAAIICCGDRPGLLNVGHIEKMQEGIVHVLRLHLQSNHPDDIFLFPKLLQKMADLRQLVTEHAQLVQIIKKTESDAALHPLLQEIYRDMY
Cellular tumor antigen p53 (Homo sapiens), sequence (P04637 whole entry, looked up): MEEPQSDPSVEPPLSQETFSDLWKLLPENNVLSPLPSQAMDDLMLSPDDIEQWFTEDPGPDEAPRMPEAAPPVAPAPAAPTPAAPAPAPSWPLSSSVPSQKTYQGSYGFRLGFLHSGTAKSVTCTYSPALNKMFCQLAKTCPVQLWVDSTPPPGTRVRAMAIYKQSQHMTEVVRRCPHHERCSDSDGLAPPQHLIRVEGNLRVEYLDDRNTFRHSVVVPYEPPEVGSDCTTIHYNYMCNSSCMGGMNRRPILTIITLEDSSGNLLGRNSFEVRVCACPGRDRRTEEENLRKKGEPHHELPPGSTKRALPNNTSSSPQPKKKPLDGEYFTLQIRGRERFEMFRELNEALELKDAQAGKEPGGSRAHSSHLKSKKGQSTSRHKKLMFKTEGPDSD
human Retinoid X Receptor beta (RXRb), RXRB (gene 6257), sequence (P28702 whole entry, looked up, the tested form may be a part): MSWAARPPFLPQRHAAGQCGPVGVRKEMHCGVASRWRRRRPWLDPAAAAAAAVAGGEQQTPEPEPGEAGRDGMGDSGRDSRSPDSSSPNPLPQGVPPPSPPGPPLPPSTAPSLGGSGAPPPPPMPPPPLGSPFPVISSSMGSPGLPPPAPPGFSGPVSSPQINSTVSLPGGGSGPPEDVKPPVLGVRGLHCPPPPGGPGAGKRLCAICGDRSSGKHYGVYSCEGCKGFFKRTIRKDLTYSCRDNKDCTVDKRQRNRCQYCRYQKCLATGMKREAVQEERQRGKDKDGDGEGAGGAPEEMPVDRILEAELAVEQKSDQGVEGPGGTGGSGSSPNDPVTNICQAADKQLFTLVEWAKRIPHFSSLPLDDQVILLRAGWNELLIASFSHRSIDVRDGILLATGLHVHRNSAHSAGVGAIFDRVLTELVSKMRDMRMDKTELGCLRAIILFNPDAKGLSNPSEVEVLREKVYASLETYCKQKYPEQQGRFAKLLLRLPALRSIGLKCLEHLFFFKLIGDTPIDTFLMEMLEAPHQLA

CCCCCCCCCCCCCCCCCC[N+](C)(C)C
active: [1] 42.5 µM | [3] 45.4 µM | [4] 45.4 µM | [7] 40.7 µM | [8] 37.3 µM | [9] 16.2 µM | [10] 40.9 µM | [12] 46.2 µM | [13] 73.2 µM | [14] 46.2 µM | [15] 72.7 µM | [16] 75 µM | [17] 62.8 µM | [18] 75.3 µM
inactive: [2] | [5] | [6] | [11]

Cc1ccnc(N)c1
inactive: [1] | [2] | [19] | [4] | [6] | [7] | [9] | [11] | [20] | [12] | [16]

CCCCNC(N)=O
inactive: [1] | [3] | [19] | [4] | [6] | [10] | [11] | [20] | [12] | [13] | [14] | [15] | [16] | [17] | [18]

CCCCCCC1CCCC(=O)O1 (stereo not given)
active: [6] 19.8 µM | [10] 27.3 µM
inactive: [1] | [2] | [3] | [19] | [4] | [8] | [9] | [11] | [12] | [13] | [14] | [16] | [17] | [18]

CCC(=O)OCc1ccc(OC)cc1
active: [5] 29.7 µM
inactive: [1] | [2] | [3] | [4] | [6] | [8] | [9] | [11] | [20] | [12] | [13] | [15] | [16] | [18]

CCc1cc(C(N)=S)ccn1
inactive: [1] | [2] | [3] | [19] | [6] | [7] | [8] | [10] | [20] | [12] | [13] | [14] | [15] | [16] | [17] | [18]

C=CCOCC(CC)(CO)COCC=C
inactive: [1] | [2] | [3] | [4] | [7] | [20] | [12] | [13] | [14] | [15] | [17]

O=C(CC(C(=O)OC1CCCCC1)S(=O)(=O)O)OC1CCCCC1 (stereo not given)
inactive: [1] | [2] | [3] | [19] | [4] | [6] | [7] | [8] | [9] | [20] | [12] | [13] | [14] | [16] | [17] | [18]
active: [5] 9.51 µM | [10] 35.1 µM

O=C1NC(=O)C2CC=CCC12 (stereo not given)
inactive: [1] | [2] | [3] | [19] | [4] | [5] | [7] | [8] | [11] | [12] | [13] | [14] | [15] | [16] | [17] | [18]

Cc1cc(O)cc(C)c1Cl
inactive: [19] | [5] | [7] | [9] | [10] | [11]
active: [1] 79.6 µM | [20] 48.8 µM

CC(=O)CCc1ccccc1
inactive: [1] | [2] | [3] | [19] | [4] | [6] | [7] | [10] | [13] | [14] | [15] | [16] | [17] | [18]

Cc1cc(-n2nc3ccc(Cl)cc3n2)c(O)c(C(C)(C)C)c1
inactive: [1] | [2] | [3] | [19] | [4] | [7] | [8] | [11] | [13] | [14] | [15] | [16]

CCCCC(CC)COC(=O)CS (stereo not given)
active: [5] 13.1 µM
inactive: [1] | [2] | [3] | [19] | [7] | [9] | [10] | [11] | [20] | [12] | [13] | [14] | [15] | [18]

CNC[C@H](O)[C@@H](O)[C@H](O)[C@H](O)CO
active: [5] 26 µM
inactive: [1] | [2] | [19] | [4] | [6] | [7] | [9] | [10] | [12] | [13] | [14] | [15] | [16] | [17] | [18]

O=C1NC(=O)[C@@H]2CC=CC[C@H]12
inactive: [1] | [2] | [3] | [4] | [5] | [6] | [7] | [8] | [10] | [11] | [20] | [12] | [13] | [14] | [15] | [16] | [17] | [18]

NC(=O)c1ccc([N+](=O)[O-])cc1Cl
inactive: [1] | [2] | [3] | [19] | [4] | [5] | [6] | [7] | [8] | [9] | [20] | [12] | [13] | [16] | [17] | [18]
